The results in this text go back to PubChem BioAssay.

For part of these data: Results with a measured potency or affinity are listed apart. Active and inactive are the calls of the source.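 Rule for the calls, unless noted: active = thallium flux through the channel raised or lowered by more than 3 SD from vehicle-only wells, actives on both sides; inactive = the rest.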

The nature of assay [1]: antimalarial activity against Dd2 strain (AID 2302;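 active = growth inhibition above 50% at the single 2 µM test dose, taken to imply half-maximal potency below 2 µM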;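 note: 0% = DMSO untreated growth and 100% = chloroquine plus artemisinin killed control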). The following applies: P. falciparum Dd2 in RBCs, LDH growth readout, 72 h; at 2 µM; stronger effect = higher value.
Assay [2] in a line: HepG2 cytotoxicity, primary screen, cytotoxicity control for P. falciparum antimalarial project, cell-based, ATP luminescence (AID 2303;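 active = inhibition above 50%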;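 note: 0% = DMSO wells and 100% = digitonin-killed cells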). The conditions noted are these: HepG2 viability, 24-48 h, at 10 µM, stronger effect = higher value.
Assay [3] deals with L-lactate dehydrogenase (Plasmodium falciparum (isolate CDC / Honduras)) (UniProt Q27743). As to the kind of experiment: PfLDH activity inhibition – cell lysate, 3D7 strain, counter-screen for P. falciparum growth inhibition project (AID 2304; call rule not given here;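 note: 0% = vehicle and 100% = reference inhibitor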). The following applies: P. falciparum 3D7 crude extract, LDH APAD/NBT absorbance; at 2 µM; stronger effect = higher value. On the technique in general: The purpose of a counterscreen is to sort out artefacts and off-target activity.
Chain of L-lactate dehydrogenase (Plasmodium falciparum (isolate CDC / Honduras)) (Q27743 whole entry, looked up): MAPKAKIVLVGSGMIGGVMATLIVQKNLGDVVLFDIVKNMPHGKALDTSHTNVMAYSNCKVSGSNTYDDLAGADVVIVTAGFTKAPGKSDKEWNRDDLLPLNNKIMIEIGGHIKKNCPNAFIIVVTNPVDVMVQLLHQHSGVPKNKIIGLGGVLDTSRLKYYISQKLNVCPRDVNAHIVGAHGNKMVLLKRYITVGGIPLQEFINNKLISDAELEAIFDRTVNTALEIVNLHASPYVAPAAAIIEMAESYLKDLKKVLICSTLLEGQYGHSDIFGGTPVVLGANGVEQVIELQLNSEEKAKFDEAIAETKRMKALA

A short description of assay [4]: inhibition of 3D7 malaria parasite growth – strain 3D7 (AID 2306; call rule not given here;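 note: 0% = DMSO wells and 100% = chloroquine plus artemisinin control wells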). The following applies: P. falciparum 3D7 erythrocytic growth, LDH absorbance, 72 h; at 2 µM; stronger effect = higher value.
Assay [5] addresses Protein kinase 7 (PK7), Plasmodium falciparum 3D7 (PF3D7_0213400) (UniProt Q7YTF7). In words: inhibition of Plasmodium PK7 catalytic activity – biochemical, TCAMS antimalarial set, Kinase-Glo luminescence (AID 1159587; call rule not given here). The conditions noted are these: recombinant PfPK7, Kinase-Glo ATP depletion luminescence. On the technique in general: Kinase-Glo reads ATP consumption through a luciferase reaction.

Assay [6] concerns the target Calcium-dependent protein kinase 4 (Plasmodium falciparum (isolate 3D7)) (UniProt Q8IBS5). As to the kind of experiment: PfCDPK4 kinase inhibitors, biochemical, TCAMS library (AID 1159588; cut-off not given, nearly all actives have IC50 up to about 0.91 µM). The conditions noted are these: recombinant PfCDPK4, Kinase-Glo ATP depletion luminescence.
For assay [7], the target named is Plasmodium falciparum protein kinase 6 (PK6, PF3D7_1337100) (UniProt Q8IDW1). As to the kind of experiment: PfPK6 kinase inhibitors, biochemical, TCAMS library (AID 1159586; call rule not given here). The conditions noted are these: recombinant PfPK6, Kinase-Glo ATP depletion luminescence.
Chain of Plasmodium falciparum protein kinase 6 (PK6, PF3D7_1337100) (Q8IDW1 1-305): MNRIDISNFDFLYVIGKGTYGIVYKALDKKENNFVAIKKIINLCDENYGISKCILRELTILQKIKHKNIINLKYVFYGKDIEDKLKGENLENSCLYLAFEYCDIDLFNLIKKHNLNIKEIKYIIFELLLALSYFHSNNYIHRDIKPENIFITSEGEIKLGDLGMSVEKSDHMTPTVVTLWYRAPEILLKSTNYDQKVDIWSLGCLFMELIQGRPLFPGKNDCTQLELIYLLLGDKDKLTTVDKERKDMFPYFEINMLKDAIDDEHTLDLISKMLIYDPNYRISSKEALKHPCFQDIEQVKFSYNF
A short description of assay [8]: sensitizers of A549 cells to miR-34 induction, primary screen, imaging, A549 dox-inducible miR-34, nuclei and caspase counts (AID 1347080;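 active = compounds whose cell count with miR-34 switched on is under 0.7 times the count with it off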). The conditions noted are these: A549 miR-34 inducible, Hoechst nuclei count, 48 h.
A short description of assay [9]: phospholipid biosynthesis inhibitors in animal cells, primary screen, cell-based, LOPAC library, screen 4 (AID 1347384; call rule not given here). The following applies: phospholipid biosynthesis inhibition screen, at 10 µM.
The nature of assay [10]: viability rescue of complex I mutant cybrids, primary screen, cell-based, galactose medium, ATP luminescence (AID 1645843;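 active = z-score of at least 1.8 in each of two replicates, scored against plate mean and spread of sample wells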;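 note: positive z means more ATP and so rescue of galactose-driven cybrid death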). The conditions noted are these: complex I mutant cybrid cells, 72 h, stronger effect = higher value.
Assay [11] relates to F380Y. In words: modulators of BK channel variants, profiling panel, selectivity assay, cell-based, U2OS BacMam, thallium flux, beta subunits (AID 1259406).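 Note: initial slope of Thallos dye fluorescence rise after thallium is added; log ratio against the mean of 0.3% DMSO vehicle wells on the same plate.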 The conditions noted are these: at 30 µM.
Assay [12] concerns F380Y/beta1. Described as above. The conditions noted are these: at 30 µM.
For assay [13], the system named is F380Y/beta2Delta. The description is as above. The conditions noted are these: at 30 µM.
The test system of assay [14] is F380Y/beta4. Described as above. The following applies: at 30 µM.
In assay [15] the target is Calcium-activated potassium channel subunit alpha-1 (Homo sapiens) + Leucine-rich repeat-containing protein 26 (Homo sapiens) (UniProt Q12791+Q2I0M4). Described as above. The conditions noted are these: F380Y/Slo1WT/gamma1, at 30 µM.
Chain of Calcium-activated potassium channel subunit alpha-1 (Homo sapiens) + Leucine-rich repeat-containing protein 26 (Homo sapiens) (Q2I0M4 whole entry, looked up, one chain of several): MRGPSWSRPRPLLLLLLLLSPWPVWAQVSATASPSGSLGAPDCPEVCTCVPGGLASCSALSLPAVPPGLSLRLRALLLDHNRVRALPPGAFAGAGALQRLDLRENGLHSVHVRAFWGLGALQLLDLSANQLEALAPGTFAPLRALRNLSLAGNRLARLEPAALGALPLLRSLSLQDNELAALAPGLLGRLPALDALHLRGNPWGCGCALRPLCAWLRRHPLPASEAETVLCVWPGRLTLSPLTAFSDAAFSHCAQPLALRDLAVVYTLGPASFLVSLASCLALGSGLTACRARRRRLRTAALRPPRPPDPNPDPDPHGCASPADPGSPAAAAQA
In assay [16] the test system is R275C. The assay is described as above. The conditions noted are these: at 30 µM.
Assay [17] has as its system R275C/beta1. Described as above. The following applies: at 30 µM.
Assay [18] relates to R275C/beta2Delta. The description is as above. The following applies: at 30 µM.
In assay [19] the test system is R275C/beta4. The assay is described as above. The conditions noted are these: at 30 µM.
Assay [20] relates to R275C/Slo1WT/beta2. The assay is described as above. The conditions noted are these: at 30 µM.

Chain of Protein kinase 7 (PK7), Plasmodium falciparum 3D7 (PF3D7_0213400) (Q7YTF7 1-343): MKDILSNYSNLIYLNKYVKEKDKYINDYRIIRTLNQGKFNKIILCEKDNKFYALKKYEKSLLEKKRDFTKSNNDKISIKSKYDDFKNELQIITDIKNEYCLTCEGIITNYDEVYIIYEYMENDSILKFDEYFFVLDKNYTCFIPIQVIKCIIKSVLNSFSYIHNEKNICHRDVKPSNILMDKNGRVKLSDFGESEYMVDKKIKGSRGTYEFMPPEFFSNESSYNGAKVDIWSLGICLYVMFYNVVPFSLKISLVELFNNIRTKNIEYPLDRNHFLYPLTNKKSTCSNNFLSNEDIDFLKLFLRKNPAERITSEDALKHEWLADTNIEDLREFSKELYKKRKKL
Chain of Calcium-dependent protein kinase 4 (Plasmodium falciparum (isolate 3D7)) (Q8IBS5 whole entry, looked up): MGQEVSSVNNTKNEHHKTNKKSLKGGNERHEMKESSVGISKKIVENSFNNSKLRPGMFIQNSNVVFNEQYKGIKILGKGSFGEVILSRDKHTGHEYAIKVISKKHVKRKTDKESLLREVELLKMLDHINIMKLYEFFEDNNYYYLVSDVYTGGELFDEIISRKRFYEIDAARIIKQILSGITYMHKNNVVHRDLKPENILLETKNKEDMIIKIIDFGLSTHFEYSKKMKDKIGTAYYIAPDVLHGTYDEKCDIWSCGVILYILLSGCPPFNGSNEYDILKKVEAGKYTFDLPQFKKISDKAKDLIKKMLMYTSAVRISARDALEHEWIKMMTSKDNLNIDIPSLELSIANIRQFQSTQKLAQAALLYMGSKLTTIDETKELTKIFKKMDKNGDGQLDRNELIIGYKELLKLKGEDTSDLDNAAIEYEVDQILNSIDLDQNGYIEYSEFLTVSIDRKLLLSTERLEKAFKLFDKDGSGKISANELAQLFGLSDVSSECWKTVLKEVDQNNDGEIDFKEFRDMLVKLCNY

For the molecule `COc1ccc(Nc2ncc(C#N)c(Nc3ccccc3C(N)=O)n2)cc1N1CCN(C)CC1`, the growth inhibition in assay [1] was 97% (active); in [4], 93% (active). Besides, the inhibition was 56% (active) in [2] and -1% (inactive) in assay [3]. The result in assay [5] and in assay [6] was inactive.
Take `COc1ccc(Nc2ncc3c(-c4cccc(NC(=O)Cc5ccc(O)cc5)c4)c[nH]c3n2)cc1OC`: the growth inhibition in assay [1] was 99% (active); in assay [4], 102% (active). Besides, the results for the inhibition in [2] and in [3] were 48% (inactive) and -2% (inactive), respectively. Besides, the outcome in [5] and in assay [6] was inactive.
On to `O=S1(=O)NCc2ccc(Nc3nccc(Nc4ccc5c(cnn5Cc5ccccc5)c4)n3)cc21`, for which the figures for the growth inhibition in assay [1] and in assay [4] were 33% (inactive) and 94% (active), respectively. Moreover, the inhibition was -8% (inactive) in assay [2] and -1% (inactive) in assay [3]. The result in assay [5] and in assay [6] was inactive.
On to `CCn1c(-c2nonc2N)nc2c(-c3cccc(NC(=O)Nc4ccc(C#N)cc4)c3)ncc(OCCCN)c21`, for which the growth inhibition is 80% (active) in assay [1] and 85% (active) in assay [4]. In addition, the values for the inhibition in [2] and in [3] were 1% (inactive) and 0% (inactive), respectively. The result in assay [7] and in assay [5] was inactive.
Turning to `O=C(NCC(c1ccc(C(F)(F)F)cc1)N1CCCC1)c1cc(-c2ccncc2)c(-c2cccc(O)c2)o1` (centres undefined), the results for the growth inhibition in assay [1] and in assay [4] were 53% (active) and 95% (active), respectively. Also, the inhibition in assay [2] was 9% (inactive); in assay [3], 0% (inactive). Also, the result in assay [7] and in assay [5] was inactive.
On to `Cn1c(=O)c(-c2c(Cl)cccc2Cl)cc2cnc(Nc3ccc(N4CCOCC4)cc3)nc21`, for which the growth inhibition in assay [1] was 97% (active); in assay [4] it was 98% (active). For the same molecule, the inhibition was 64% (active) in assay [2] and 4% (inactive) in assay [3]. Further, the outcome in assay [5], in [6] and in assay [9] was inactive. Besides, the fold change in assay [8] (stronger effect = lower value, cell number ratio, induced over uninduced) was 1.06 (inactive); in assay [8] (measured here: relative caspase fold change +Dox/-Dox) it was 1.37. The cell count in assay [8] (measured here: total cells with miR-34 induction, stronger effect = lower value) is 814; in [8] (measured here: total cells without miR-34 induction), 768. In addition, in assay [10], the z-score is -1.38 (inactive).
`NCCCNc1nc(Nc2cccc(C(N)=O)c2)c2c(=O)[nH]ccc2n1`: the growth inhibition in assay [1] was 49% (inactive); in assay [4] it was 99% (active). For the same molecule, the results for the inhibition in assay [2] and in assay [3] were 9% (inactive) and -3% (inactive), respectively. The outcome in [7] and in assay [5] was inactive.
As to `CNC(=O)c1ccccc1Nc1nc(Nc2ccc(CCN3CCN(C)CC3)cc2)ncc1Cl`, the growth inhibition in assay [1] is 98% (active); in [4], 97% (active). The inhibition in [2] is 76% (active); in [3], 5% (inactive). Besides, the outcome in [5] was inactive.
For `CN1CCN(c2ccc(Nc3ncc(C#N)c(Nc4ccccc4C(N)=O)n3)cc2)CC1` the same measures were 93% (active), 92% (active), 43% (inactive), -1% (inactive) and “inactive”.
As to `NC(=O)c1ccccc1Nc1nc(Nc2cccc(N3CCN(CCO)CC3)c2)ncc1Cl`, the growth inhibition in [1] is 98% (active); in assay [4], 95% (active). The inhibition is 93% (active) in assay [2] and 1% (inactive) in assay [3]. Besides, the outcome in assay [5] and in assay [6] was inactive.
Turning to `COc1cc(CCC(C)NC(=O)c2ccc(C)cc2)ccc1OC(=O)c1ccc(C)cc1` (centres undefined), the log fold change Tl+ flux is -0.0917 (inactive) in assay [11]; -0.0646 (inactive) in [12]; -0.0421 (inactive) in assay [13]; -0.23 (active) in assay [14]; -0.115 (active) in [15]; -0.0349 (inactive) in assay [16]. Besides, the log fold change Tl+ flux was -0.0935 (inactive) in [17], -0.0312 (inactive) in assay [18], -0.0233 (inactive) in assay [19] and 0.00819 (inactive) in assay [20].
As to `CC(=O)Nc1cccc(Nc2nccc(-c3c(-c4cccc(NC(=O)c5c(F)cccc5F)c4)nn4ncccc34)n2)c1`, the growth inhibition in [1] was 51% (active); in assay [4] it was 96% (active). Besides, the inhibition is 83% (active) in assay [2] and 5% (inactive) in assay [3]. Also, in assay [5], the outcome was inactive.
On to `Cc1cc(C)n2nc(Sc3ncccc3[N+](=O)[O-])nc2n1`, for which the log fold change Tl+ flux in assay [11] was 0.0293 (inactive); in [12] it was -0.0122 (inactive); in assay [13] it was -0.0308 (inactive); in assay [14] it was 0.00857 (inactive); in [15], 0.0468 (inactive); in assay [16], 0.0175 (inactive). Moreover, the log fold change Tl+ flux in assay [17] is -0.025 (inactive); in assay [18], -0.00322 (inactive); in [19], 0.00925 (inactive); in [20], 0.0318 (inactive).
`N#Cc1c(F)cccc1NC1CCN(Cc2ccccc2)CC1`: the log fold change Tl+ flux in assay [11] is -0.0529 (inactive); in assay [12], -0.0783 (inactive); in [13], -0.0626 (inactive); in assay [14], -0.103 (active); in assay [15], -0.0887 (inactive); in assay [16] it was -0.0649 (inactive). Further, the log fold change Tl+ flux in assay [17] was -0.0261 (inactive); in [18] it was -0.0118 (inactive); in assay [19] it was -0.0356 (inactive); in assay [20], -0.0644 (inactive).
`Cn1c(SCCS(=O)(=O)c2ccc(OC(F)(F)F)cc2)nnc1C(F)(F)F`: the log fold change Tl+ flux in [11] is -0.047 (inactive); in [12], -0.00843 (inactive); in [13], -0.0119 (inactive); in [14], 0.00857 (inactive); in [15] it was -0.00452 (inactive); in [16], 0.0189 (inactive). Also, the log fold change Tl+ flux was -0.0256 (inactive) in [17], -0.0306 (inactive) in assay [18], -0.0219 (inactive) in assay [19] and -0.0104 (inactive) in assay [20].
With `NC1(C(=O)O)CCSCC1`, the log fold change Tl+ flux is -0.0475 (inactive) in [11]; 0.00895 (inactive) in [12]; -0.0146 (inactive) in [13]; 0.00194 (inactive) in [14]; -0.0223 (inactive) in assay [15]; -0.0154 (inactive) in assay [16]. For the same molecule, the log fold change Tl+ flux was -0.0495 (inactive) in assay [17], 0.0435 (inactive) in assay [18], -0.00913 (inactive) in assay [19] and -0.00295 (inactive) in [20].
Regarding `Cc1ccc(S(N)(=O)=O)c(I)c1`, the log fold change Tl+ flux is 0.00642 (inactive) in assay [11]; 0.0178 (inactive) in [12]; 0.0148 (inactive) in [13]; -0.000543 (inactive) in assay [14]; -0.0495 (inactive) in [15]; 0.0442 (inactive) in [16]. The log fold change Tl+ flux was 0.0166 (inactive) in assay [17], -0.00341 (inactive) in [18], 0.00339 (inactive) in assay [19] and -0.0513 (inactive) in [20].

By inhibition is commonly meant the drop in the measured response relative to a control, in per cent.
